TrxR1 inh – inhibitors of rat thioredoxin reductase 1; O89049; recombinant rTrxR1, NADPH fluorescence consumption, selenite substrate; Potency, µM (doses to about 114 µM), inactives show at the top dose activity change, negative = inhibition, most hits filed as inhibitors; 390,000 compounds, 1% hits; AID 588453; note: potency is the fitted concentration of half-maximal effect; % is set by controls: 0 for no effect and ±100 for the full control effect; nearly all actives have a fitted effect of over 65% in size
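Rat TrxR1 (90 nM in the dispensed reagent) was pre-reduced with 400 uM NADPH for 5 min at room temperature, then incubated with compound for 15 min. After 400 uM selenite was added, NADPH fluorescence (Ex 340/Em 450 nm) was followed for 8 min.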
IDH1 R132H inh – human IDH1 R132H inhibition; O75874; Potency, µM (doses to about 76.6 µM), for inactives: top-dose activity change, negative = inhibition, usual class: inhibitors; 390,000 compounds, 0.093% hits; IDH1-R132H enzyme, NADPH consumption, diaphorase/resazurin fluorescence; note: potency is the fitted concentration of half-maximal effect; % is set by controls: 0 for no effect and ±100 for the full control effect; nearly all actives have a fitted effect of over 65% in size
Target sequence (O75874 whole entry R132H, stated change not applied): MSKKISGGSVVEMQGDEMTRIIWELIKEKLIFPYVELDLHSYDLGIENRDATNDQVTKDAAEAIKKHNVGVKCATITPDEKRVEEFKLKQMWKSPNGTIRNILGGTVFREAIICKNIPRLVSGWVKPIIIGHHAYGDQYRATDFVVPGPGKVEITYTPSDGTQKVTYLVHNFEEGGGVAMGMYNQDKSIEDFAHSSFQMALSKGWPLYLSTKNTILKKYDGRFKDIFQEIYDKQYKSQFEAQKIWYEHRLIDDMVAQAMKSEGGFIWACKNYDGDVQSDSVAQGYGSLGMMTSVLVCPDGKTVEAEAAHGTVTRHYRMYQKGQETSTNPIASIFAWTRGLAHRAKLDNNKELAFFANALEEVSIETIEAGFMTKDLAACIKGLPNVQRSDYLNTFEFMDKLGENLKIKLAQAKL
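IDH1-R132H (0.5 ug/mL dispensed) in pH 7.5 Tris buffer was preincubated 30 min with compound, then given a substrate mix of 0.016 mM NADPH and 2 mM alpha-KG for 80 min at room temperature; remaining NADPH was read by diaphorase/resazurin fluorescence.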
TrxR1 substrate – is turned over as a substrate by rat TrxR1; purified TrxR1 substrate turnover, NADPH consumption readout; Potency, µM (doses to about 114 µM), inactives show at the highest dose activity change, negative = substrate turnover; 390,000 compounds, 0.01% hits; AID 588456; note: potency is the fitted concentration of half-maximal effect; % is set by controls: 0 for no effect and ±100 for the full control effect; nearly all actives have a fitted effect of over 50% in size
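Rat TrxR1, dispensed at 90 nM, was prereduced with 400 uM NADPH (final) for 5 min at ~22 deg C, then incubated with compound 15 min before 400 uM selenite. A first-read NADPH fluorescence drop versus no-compound background flagged substrates.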
Giardia killer – Giardia lamblia killing; Giardia lamblia trophozoite viability; 340,000 compounds, 0.15% hits; AID 540267; activity change, % at 7.66 µM, hits read low; in the data active = activity change below about -80%; inconclusive = between about -30% and that limit;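 note: parasites exposed to compound for two days anaerobically before the ATP read; % is set by controls: 0 for no effect and ±100 for the full control effect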
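Viability, read as ATP luminescence: trophozoites at 100 cells/well, compound added, 48 hrs anaerobic at 37 deg C, then 15-30 min room-temperature development before reading.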
IL-2 act – activators of IL-2. AID 652025. IL-2 activation reporter assay, cell-based qHTS; stimulated with anti-CD3/CD4/CD28 beads; in transgenic mouse T cells. activation, % (series mostly up to about 46 µM). 360,000 compounds, 0.065% hits; in the data active = activation above about 50%; inconclusive = mostly about 30% to 49%; note: 0% is about no effect
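Readout is EGFP and DsRed signal by fluorescent plate cytometry after 18 h at 37 degrees C. Transgenic mouse T cells (750/well) received compound for 60 min before bead stimulation (anti-CD3, anti-CD4, anti-CD28); memory T cells served as non-tolerant control.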
BRCA1 expr act – BRCA1 expression activation; MCF7-BRCA1-FFLuc reporter, luminescence, 48 h; response scale: scaled: vehicle 0%, 10 µM genistein 100%; 380,000 compounds, 1.1% hits; Potency, µM (highest dose often 46.1 µM), for the others: top-dose activation, usual class: activators; note: potency is the fitted concentration of half-maximal effect; nearly all actives have a fitted effect of over 80% in size
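MCF7-BRCA1-FFLuc cells, 2000/well in phenol-red-free MEM, attached 2 h then treated 48 h at 37 C. Luciferase luminescence read 15 min after reagent; normalized to genistein maximum activation (10microM) and DMSO, concentration-response fitted.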
* hit, by the source's call; u = inconclusive; x = no result given; [ ] = another dose, or the depositor's remark. Sampled rows, rich in hits. Any-hit rate of the full collection: about 2.2%. Unless noted, calls come from the whole dose curve; as a rule, active = well fitted curve in the direction sought with a large enough effect; inconclusive = small, poorly fitted or top-dose-only effect, or another doubt; inactive = no such curve, though single readings can be large; an effect the other way counts as inactive or inconclusive.

SMILES	TrxR1 inh	IDH1 R132H inh	TrxR1 substrate	Giardia killer	IL-2 act	BRCA1 expr act
CN(C)/[N+]([O-])=N/Oc1ccc([N+](=O)[O-])cc1[N+](=O)[O-]	13µM*	x	-11%	x	x	-36%
O=C(Nc1ccccc1C(F)(F)F)c1noc2c1CCCCC2	-6%	5%	-10%	x	x	x
Cc1ccc(NCC(=O)c2ccc([N+](=O)[O-])cc2)cc1	18%[57.1 µM]	1%	-1%	-14	0	51%
O=S(=O)(Nc1ccc(-c2ccc(N3CCCC3)nn2)cc1)c1ccc(Cl)cc1	19%[57.1 µM]	2%	-2%[57.1 µM]	x	x	x
CC(=O)c1ccc(-c2cccc(C3C4C=CCCC4(C)C(=O)N3Cc3ccccc3)c2)cc1 (stereo not given)	u	x	-13%	-29	x	x
COc1ccc(C(=O)Nc2ccc(N3CCCCC3)cc2)cc1Br	-1%	-1%	-4%	-9	1	3.5µM*
Cc1csc(NC(=O)c2ccccc2)n1	35%	-14%	2%	2	-2	3.2µM*
O=C(Nc1ccc2c(c1)OCO2)c1ccc2nc[nH]c2c1	16%[57.1 µM]	4%	14%[57.1 µM]	13	2	5.6µM*
O=C(Cn1ncc(Cl)c(Cl)c1=O)NCC1CCCCC1	35µM*	9%	-2%	-9	-6	-87%
COc1cc(C2c3c(-c4c(C)cc(C)cc4O)n[nH]c3C(=O)N2Cc2ccco2)cc(OC)c1OC (stereo not given)	-5%	x	-4%	x	x	x
C=CCn1c(SCc2nc3sc(C(=O)O)c(C)c3c(=O)[nH]2)nnc1-c1ccccc1	6%[57.1 µM]	-2%	-7%	12	-3	-2%
O=C(Cn1ncc(Cl)c(Cl)c1=O)NC1CCS(=O)(=O)C1 (stereo not given)	13µM*	10%	-2%	u	-5	-9%
COc1ccc2cc(-c3nc4ccc(C(=O)O)cc4[nH]3)c(=O)oc2c1	10%[57.1 µM]	43%	154%[57.1 µM]	x	x	x
O=C(NCc1ccccn1)Nc1ccccc1Cl	23%	9%	6%	14	-1	66%
CC(=O)N(C)c1ccc(N=NC2C(=O)N(C(N)=S)N=C2C)cc1 (stereo not given)	-8%	-7%	-20%	17	0	4µM*
S=C(c1ccc(-c2ccc(Cl)cc2Cl)o1)N1CCCCC1	-22%	-2%	-11%	1	-1	7.9µM*
CN(C)Cc1cc(O)c(CN(C)C)cc1O	14µM*	13%	-14%	10	-1	0%
CC(=O)c1ccc(NC(=O)CSc2ccc(-c3ccco3)nn2)cc1	u	3%	-9%	-17	0	25%
CC(C)c1ccc(N2C=Nc3ccc(C(C)C)cc3C2)cc1	3%[57.1 µM]	2%	3%[57.1 µM]	-9	-2	-1%
O=C(CSC1=Nc2ccccc2N=C(c2ccc(F)cc2)C1)NCc1ccc(Cl)cc1	18%[57.1 µM]	11%	-2%[57.1 µM]	x	x	-39%
O=c1c2c3c(sc2nc2n1CCCC2)CCCCC3	-14%	4%	-9%	-11	0	u
CCCCN(C(=O)Cn1ncc(Cl)c(Cl)c1=O)c1c(N)n(CC(C)C)c(=O)[nH]c1=O	56µM*	-5%	-12%	0	-3	-69%
Cn1nc(-c2ccc(F)cc2)nc2c(=O)n(C)c(=O)nc1-2	28µM*	x	22µM*	-89*	x	-79%
N/C(=N\OC(=O)c1ccccc1Cl)c1ccccn1	14%	5%	7%	-25	3	-45%
O=C(Cc1ccccc1)c1ccc(Cl)cc1	9%[57.1 µM]	2%	10%[57.1 µM]	2	0	4%
SMILES	TrxR1 inh	IDH1 R132H inh	TrxR1 substrate	Giardia killer	IL-2 act	BRCA1 expr act
COc1cccc(CNC(=O)c2cc(C)nc3c2c(C)nn3-c2cccc(F)c2)c1	67%	16%	98%	x	x	x
Cc1cc(NC(=O)Nc2ccc(F)cc2)no1	16%	1%	4%	-2	1	40%
NC(=O)COC(=O)c1cc(-c2ccco2)nc2ccccc12	79µM*	13%	60%	7	0	-1%
O=c1sc(/C=N/Nc2ccccc2)c(Cl)n1Cc1ccccc1	13µM*	6%	7%[57.1 µM]	1	0	56%
O=C(O)c1cc(NN=C2CCN(Cc3ccccc3)CC2)ccc1Cl	-5%	0%	7%	3	-1	3.2µM*
CCn1c(=O)cc(OCC(=O)N2CCN(c3ccc(C)cc3)C(C)C2)c2ccccc21 (stereo not given)	21%	0%	3%	x	x	-74%
Cc1ccc(C(=O)Nc2ccc(N3CCCC3)cc2)cc1	20%[57.1 µM]	2%	12%[57.1 µM]	13	3	49%
Cc1ccnc(NC(=O)CCNC(=O)c2ccc(Cl)cc2)c1	9%	2%	6%	-7	3	13µM*
N/C(=N\OC(=O)CSc1ccccc1)c1ccccn1	-8%	-18%	-10%	8	-1	6.3µM*
CCCc1nnc(NC(=O)c2cc3ccccc3o2)s1	13%[0.457 µM]	14%	5%	10	-3	5µM*
COC(=O)c1c(NC(=O)CC2Nc3cc(C)c(C)cc3NC2=O)sc(C)c1C (stereo not given)	-9%	1%	-6%	10	62*	13%
COc1ccc(C(=O)NCc2ccc3c(c2)CCN3C(=O)c2ccc(Cl)cc2)c(OC)c1	11%[57.1 µM]	-6%	1%[57.1 µM]	x	x	x
Cc1oc2ncn(CC(C)C)c(=O)c2c1C(=O)NCCCN(C)Cc1ccccc1	5%	0%	-2%	x	x	8%
C1=C/C(=C2/C=Cc3ccccc32)c2ccccc2N1	3%	x	-6%	x	x	x
CCCCOc1ccc(CNC(=O)C2CCN(c3nnc(-n4cccc4CNc4ccc(C)cc4)s3)CC2)cc1	0%	x	-1%	x	x	x
CCOC(=O)C1CCC(CN(Cc2c(Cl)cccc2Cl)S(=O)(=O)c2ccc(F)c(C)c2)CC1 (stereo not given)	16%[57.1 µM]	-9%	2%[57.1 µM]	x	x	x
CC(=O)c1ccc(NC(=O)c2ccc([N+](=O)[O-])o2)cc1	-22%	6%	-9%	-101*	2	-81%
CC(=O)N(c1nnc(-c2ccc(C)cc2)s1)C1CCCC1	8%	0%	-5%	15	-3	11µM*
O=S(=O)(c1ccc(-c2csc(=Nc3ccc(OC(F)(F)Cl)cc3)n2CCCO)cc1)N1CCCC1	11%	8%	2%	x	x	x
COc1cc(C(=O)OCC(=O)NC2CCS(=O)(=O)C2)c([N+](=O)[O-])cc1OC (stereo not given)	4%[57.1 µM]	1%	-3%[57.1 µM]	1	2	-11%
CCN(CC)CCN(CC)c1ccc(/C=C/c2ccnc3ccccc23)cc1	3%	x	9%[0.0914 µM]	x	x	0%
COc1cc(/C=C2\C(=O)N(c3cccc(C(=O)O)c3)N=C2C)ccc1OCc1ccccc1	x	-6%	x	x	-1	7.1µM*
